Calls of active or inactive are those of the source. How the calls were made is not given here.
Biological target: Pantothenate synthetase (Mycobacterium tuberculosis (strain ATCC 25618 / H37Rv)) (UniProt P9WIL5)
Assay: Coupled enzyme confirmation of inhibitors against recombinant Mtb PanC (AID 375);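 further: 0% = full reaction with vehicle and 100% = no enzyme background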
Conditions: coupled enzyme assay; at 10 µM, hits give high values

Chain of Pantothenate synthetase (Mycobacterium tuberculosis (strain ATCC 25618 / H37Rv)) (P9WIL5 whole entry, looked up): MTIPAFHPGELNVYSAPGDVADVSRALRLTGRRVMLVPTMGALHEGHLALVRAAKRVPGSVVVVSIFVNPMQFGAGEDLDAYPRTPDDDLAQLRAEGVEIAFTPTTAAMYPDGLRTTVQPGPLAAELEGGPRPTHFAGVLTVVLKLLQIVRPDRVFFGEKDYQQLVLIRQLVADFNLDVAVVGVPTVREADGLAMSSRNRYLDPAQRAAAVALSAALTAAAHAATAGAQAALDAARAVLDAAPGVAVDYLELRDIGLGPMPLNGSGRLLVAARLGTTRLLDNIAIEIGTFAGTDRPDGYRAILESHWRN

Compound | inhibition
O=C(CCCn1c(=O)c2sccc2n(Cc2cc(=O)n3ccccc3n2)c1=O)NCc1ccco1 | 0% (inactive)
CCOc1ccccc1N1CC(O)=C(c2nc3ccccc3s2)C1=N | 9% (inactive)
O=C(CC1Oc2ccc(Cl)cc2NC1=O)NC1CCCCCC1 (stereo not given) | 6% (inactive)
C=CCOc1nc(N2CCCC2)nc(N2CCCC2)n1 | 5% (inactive)
Cc1ccccc1CS(=O)(=O)CCC(=O)N1CCN(c2ccc(N3CCOCC3)nn2)CC1 | 9% (inactive)
CC(CCc1ccccc1)NC(=O)C1CCCN(c2nnc(-n3cccc3)s2)C1 (stereo not given) | 0% (inactive)
Cc1ccc(S(=O)(=O)CCc2nnc(NC(=O)c3cnccn3)s2)cc1 | 8% (inactive)
CC(C)(C)Nc1nc(NC(C)(C)C)nc(-n2ccnc2)n1 | 0% (inactive)
CCc1nnc(NC(=O)C2CC(=O)N(Cc3ccco3)C2)s1 (stereo not given) | 0% (inactive)
COc1cc(C(=O)Nc2nc(-c3cccs3)cs2)cc(OC)c1OC | 0% (inactive)
CCOC(=O)c1sc(NC(=O)CSc2n[nH]c(-c3ccccc3)n2)c(C#N)c1C | 11% (inactive)
COc1ccc(CN2C(=O)c3cccnc3C2Nc2cc(Cl)ccc2OC)cc1 (stereo not given) | 3% (inactive)
COc1ccccc1C(=O)N1CCN(C(=O)c2ccncc2)CC1 | 0% (inactive)
CCSc1nnc(NC(=O)c2ccccn2)s1 | 1% (inactive)
Cc1c(Cl)cccc1Nc1ccccc1C(=O)O | 1% (inactive)
CCCC(=O)O[C@]1(C(=O)COC(C)=O)CC[C@H]2[C@@H]3C[C@H](F)C4=CC(=O)C=C[C@]4(C)[C@@]3(F)[C@@H](O)C[C@@]21C | 0% (inactive)
O=C(Nc1cc(C(F)(F)F)ccc1N1CCCC1)c1ccc2c(c1)OCO2 | 2% (inactive)
COc1ccc(C(=O)NCCSc2ccccn2)cc1 | 5% (inactive)
CN(C)CCCN1C(=O)C(=O)/C(=C(/O)c2ccncc2)C1c1cccc(Br)c1 (stereo not given) | 1% (inactive)
CN(CC(=O)N1CCN(c2ccccn2)CC1)S(=O)(=O)c1ccc2ccccc2c1 | 0% (inactive)

Compound | inhibition
CCN(CC)c1ccc(C(=O)n2cnc3ccccc32)cc1 | 4% (inactive)
CCOC(=O)c1sc2nc(N3CCCC3)c3c(c2c1N)CC(C)(C)OC3 | 0% (inactive)
CCOc1ccccc1NC(=O)CSc1c(C)n[nH]c1C | 5% (inactive)
Cn1c(SCc2ccccc2)nnc1C1CCCNC1 (stereo not given) | 0% (inactive)
COc1ccc(S(=O)(=O)N(C)C2CCN(C)CC2)cc1 | 0% (inactive)
O=C(O)C1CC(=O)N(c2ccc(OCc3ccccc3Cl)cc2)C1 (stereo not given) | 0% (inactive)
O=C(CN1CCN(Cc2ccccc2)CC1)Nc1ccc(Cl)cn1 | 3% (inactive)
C=CCNC(=O)c1cc(-c2ccccc2O)on1 | 0% (inactive)
CCn1c(SCC(=O)Nc2nnc(C)s2)nnc1-c1ccncc1 | 1% (inactive)
COc1cccc(-c2nc(CS(=O)CC(=O)NCCCOC(C)C)c(C)o2)c1 (stereo not given) | 2% (inactive)
CCC(Oc1ccccc1)C(=O)Nc1ccccc1OC (stereo not given) | 0% (inactive)
CC(=O)c1cn(CC(=O)NCc2ccc3c(c2)OCO3)c2ccccc12 | 0% (inactive)
CCc1nnc(NC(=O)CSc2nnc(-c3ccc(OC)cc3)n2C)s1 | 0% (inactive)
CCn1c(SCC(=O)Nc2ccc3c(c2)OCO3)nc2c(c1=O)SC(C)C2 (stereo not given) | 0% (inactive)
COc1ccc(C(=O)NCCC(C)C)cc1S(=O)(=O)N1CCOCC1 | 9% (inactive)
COc1ccc(CCNC(=O)C2CCN(S(=O)(=O)c3cc(OC)ccc3OC)CC2)cc1 | 0% (inactive)
Nc1nnc(Cc2ccc(Cl)cc2)s1 | 4% (inactive)
Cc1cc(C)n(CC2CC(=O)N(c3ccc(Cl)c(Cl)c3)C2=O)n1 (stereo not given) | 0% (inactive)
CCOC(=O)c1sc(N)c(C(=O)OCC)c1COC(=O)C1CC(=O)N(Cc2ccco2)C1 (stereo not given) | 6% (inactive)
Cn1c(=O)c(=O)n(C)c2cc(S(=O)(=O)N3CCCCC3)ccc21 | 14% (inactive)
